In the supplement of paper PMC11417369:
± gives the standard deviation of the averaged measurements. Over roughly 25,000 sequences, “ln(normalized median fluorescence intensity)” has its median near 8.6; the highest 2% begin near 10. This excerpt belongs to a sample that is enriched for the highest values.

Test system: PfAP2-EXP AP2 domain (GST-tagged)
Experiment: gcPBM binding intensity (ln(normalized median fluorescence intensity)); higher = stronger DNA binding
Summary of the method: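 Using an Agilent 4 × 180k array, primer-extended double-stranded 36-bp intergenic genomic probes and negative controls were exposed for 1 h to GST-fused P. falciparum DNA-binding domains expressed in E. coli. Binding was carried out in 1× PBS with 1% milk, 0.2 mg/ml BSA, 0.5% salmon testes DNA and 0.03% Triton X-100, and protein was detected with Alexa488 anti-GST antibody and a 488 nm scan. Binding intensity is the highest Masliner-normalised natural-log median intensity across replicate spots of either probe orientation.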

Sequence	gcPBM binding intensity (ln)
AAAAAAAAAAAAAAAACACACATATATGTATATATA [CACACA_site3276]	8.28 ± 0.5
ATATATATATATATATGTACTTATTTATTTTATATA [XGTACX_site8810]	10.2 ± 0.24
AGAATTATATACACAAGTACATAATGACATATATAT [XGTACX_site5617]	8.42 ± 0.35
GAAAAAAGAAATTAAACATGCATCTGCAAATTTAAA [TGCATGCA_site974]	8.34 ± 0.42
TCATATTATAAAAAATGTACAAGGAAAAAATATATA [XGTACX_site337]	9.06 ± 0.58
CTTAAATCTACTATTTGTACATATTTTATTATTAAA [XGTACX_site6151]	8.58 ± 0.37
ATTATAACACCTCCCCCCCTTTTTTTATGAAGACCA [CACACA_negctrl_site1043]	10.6 ± 0.18
AAAATAAAAATAAAAGCACACATAAATATATATATA [CACACA_site8409]	9.64 ± 0.28
AAATAAAAAGGGTGCACACAAAAATATATATATATA [CACACA_site1728]	10.5 ± 0.6
AAATTAAATGTAAGCACACATAAATTATACGCATAT [CACACA_site3335]	8.6 ± 0.38
TATATATACATACATACACACATATATATATATATT [CACACA_site4110]	8.71 ± 0.4
TTCATAATAAAAAGGTGTACATATATATATATATAT [XGTACX_site2829]	10.34 ± 0.085
TTTATATTCTTAAGTGTGCACTATATATATATATAT [GTGCAC_site9719]	10.38 ± 0.049
TAGTTACCTTAATATTGTACTTTTCTTTCATATATG [XGTACX_site1309]	8.82 ± 0.38
AAAAAAAATATAATATGTACATATCTATATATCAAC [XGTACX_site4881]	8.55 ± 0.38
ATATAAAAATTAAAATGTACATATCTTATTATAATA [XGTACX_site983]	8.32 ± 0.34
ATATATATATATATATGTACTTATTTATTTATATTA [XGTACX_site4646]	10.3 ± 0.39
TTTAATATGAATTTATGTACATATATATATATATAT [XGTACX_site6337]	10.2 ± 0.35
ATATATATATGTTTGTGTACTTATGATATCATATAA [XGTACX_site3276]	9.66 ± 0.099
TACATTTAAAAAAAAACACACATATTTATATTTATA [CACACA_site7236]	8.01 ± 0.49
AAAAAAAAAAAAAATATATATATATATATATATATA [CACACA_negctrl_site540]	10.2 ± 0.2
AATACCCAAGGACACACACACACATATATATATATA [CACACA_site8345]	10.2 ± 0.26

Sequence	gcPBM binding intensity (ln)
ATTACATGCAATATATGTACGTAATATATATATATA [XGTACX_site2300]	9.91 ± 0.38
AAAAAAAAAATATACACACACACATACACATAAATA [CACACA_site3808]	8.79 ± 0.53
AAAATCTAGGTATTTATACACACTAAAATAATATAC [CACACA_site623]	8.52 ± 0.3
GTTTTTTTTATATATTGTACAAATAATATATTATAT [XGTACX_site29]	9.02 ± 0.37
GTGTAAAAATTAAAGTGTACACATATATATATATAT [XGTACX_site2251]	10.2 ± 0.31
TATAAAGCAACTGAAACACACAAATTTTTTTTTTTT [CACACA_site3218]	8.04 ± 0.46
TAACTAAGGAATAATACACACAGAAATATAGATTTA [CACACA_site6293]	8.41 ± 0.42
AATAATAAAAAAAGTGCACACACATAATATATATAT [CACACA_site9100]	9.47 ± 0.099
ATTGCGTGATAATAATGTACAAAAAGTAATTTATAT [XGTACX_site8339]	8.48 ± 0.45
CTCATCCTTACATACACACACATATATATATATATA [CACACA_site103]	10.2 ± 0.29
GTTTGTATGTCCAAATGTACATATGATTTTATGAAA [XGTACX_site6595]	8.72 ± 0.28
ACATATAATATAAATTGTACATATAAATATATTATT [XGTACX_site4268]	8.38 ± 0.32
AAAACATCAAAAATGTGTACATATATATATATATAT [XGTACX_site8884]	10.3 ± 0.21
TATAATTGTCTTCACACACACATATATATATATATA [CACACA_site2743]	10.2 ± 0.29
GATATAAACGTATATGTACATATATATATATATATA [GTGCAC_negctrl_site186]	10.2 ± 0.41
TATAAATAAAAACACACACACATATATATATATATA [CACACA_site2319]	10.1 ± 0.32
TTTTTTTGCTCTTTTTATATATATATATATATATAT [GTGCAC_negctrl_site70]	10.2 ± 0.46
TAATTTTTATGAAGAAGTACAAAATCTACTATCATA [XGTACX_site4985]	7.99 ± 0.38
TTTTTTTTTTTTTTTTTTTTACGATATATTTTAAAA [XGTACX_negctrl_site401]	8.03 ± 0.67
CATACAGACGAACACACACACATATAAATATAAATA [CACACA_site6443]	8.74 ± 0.55
TTTTTTTTTTTCGGGGGTACTAATATATTATTAATA [XGTACX_site7809]	10.4 ± 0.34
TGAAATGATATATAAACACACATATATATATATATA [CACACA_site3511]	10 ± 0.36
